Inconclusive results are not listed. Activity calls are given as the source filed them. Calls come from the whole dose curve; as a rule, active = well fitted curve in the direction sought with a large enough effect; inconclusive = small, poorly fitted or top-dose-only effect, or another doubt; inactive = no such curve, though single readings can be large; an effect the other way counts as inactive or inconclusive.
Key:
[1] = qHTS assay for measurement of the activity of small molecule inhibitors on Zika virus induced Caspase-3 activity in human astrocytoma cells (AID 1224859);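 note: plate controls were ZIKV-infected untreated cells for no effect and uninfected cells for full effect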
In short: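 Human SNB-19 astrocytoma cells in RPMI 1640 with 10% FBS receive compound one hour ahead of Zika virus at 2 FFU/cell. After 6 h infection, caspase-3/7 activity is detected by Caspase-Glo luminescence.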

[2] = qHTS assay to identify small molecule inhibitors of chordoma cells - UCH-1 (AID 1259355); note: % is set by controls: 0 for no effect and ±100 for the full control effect; nearly all actives have a fitted effect of over 55% in size
In short: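 800 cells/well, overnight attach; compounds pinned at 15 concs, then auranofin/camptothecin/doxorubicin/rubitecan/topotecan combo added; 48hr 37 C, 5% CO2; CellTiter-Glo, 30min RT, luminescence.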

[3] = qHTS assay to identify small molecule inhibitors of chordoma cells - UCH-2 (AID 1259356); note: series mostly up to about 46 µM; % is set by controls: 0 for no effect and ±100 for the full control effect
[4] = P-glycoprotein substrates identified in KB-8-5-11 adenocarcinoma cell line, qHTS therapeutic library screen (AID 1346987); note: series mostly up to about 44 µM; % is set by controls: 0 for no effect and ±100 for the full control effect; nearly all actives have a fitted effect of over 65% in size
In short: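 Luminescence from CellTiter-Glo, read 5 min after addition, quantified survival of KB-8-5-11 (P-gp-overexpressing) cells exposed to compounds for 72 h. AC50 was derived from concentration-response curves.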

[5] = NS1 protein of Zika virus - qHTS assay to identify small molecule inhibitors in human HEK 293 cells (AID 1347053);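 note: series mostly up to about 46 µM; plate controls were infected untreated cells for no effect and uninfected cells for full effect; nearly all actives have a fitted effect of over 55% in size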
In short: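 In this cell-based screen, HEK 293 cultures received compound for one hour before Zika MR766 at MOI = 0.5. NS1 was quantified 24 hours later by TR-FRET, normalized to virus-free wells and infected wells.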

[6] = qHTS of pediatric cancer cell lines to identify multiple opportunities for drug repurposing: Primary screen for DAOY cells (AID 1347090);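 note: series mostly up to about 46 µM; plate controls were DMSO for no effect and bortezomib for full effect; nearly all actives have a fitted effect of over 55% in size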
In short: (§1)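 Cell viability, CellTiter-Glo luminescence; 500-1,000 cells/well, 8- or 11-point titration, 48 h compound exposure at 37 degrees C, 5% CO2. Controls: DMSO neutral, bortezomib 2.3 µM final as positive.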

[7] = qHTS of pediatric cancer cell lines to identify multiple opportunities for drug repurposing: Primary screen for SJ-GBM2 cells (AID 1347091);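 note: plate controls were DMSO neutral control for no effect and bortezomib for full effect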
In short: as §1

[8] = qHTS of pediatric cancer cell lines to identify multiple opportunities for drug repurposing: Primary screen for A673 cells (AID 1347092); note: % is set by controls: 0 for no effect and ±100 for the full control effect; nearly all actives have a fitted effect of over 45% in size
In short: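 Titration-based qHTS on A673 cells: MIPE compounds spanned 11 points (0.78 nM to 46 µM final), NPC compounds 8 points (0.59 nM to 46 µM final). Viability after 48 h was measured by ATP luminescence.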

[9] = qHTS of pediatric cancer cell lines to identify multiple opportunities for drug repurposing: Primary screen for SK-N-MC cells (AID 1347093);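 note: series mostly up to about 46 µM; plate controls were DMSO neutral control for no effect and bortezomib for full effect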
In short: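 Metabolically active cells were quantified by ATP-dependent luminescence (CellTiter-Glo, 15 min at room temperature) following 48 h treatment. Cells had been plated at 500-1,000 per well and settled for 5 h beforehand.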

[10] = qHTS of pediatric cancer cell lines to identify multiple opportunities for drug repurposing: Primary screen for BT-37 cells (AID 1347094);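 note: series mostly up to about 57 µM; plate controls were DMSO for no effect and bortezomib for full effect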
In short: (§2)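 Quantitative HTS format: each compound titrated (MIPE 11 points from 0.78 nM, NPC 8 points from 0.59 nM) onto cells plated 5 hours earlier. After 48 h at 37 degrees C, CellTiter-Glo luminescence was recorded.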

[11] = qHTS of pediatric cancer cell lines to identify multiple opportunities for drug repurposing: Primary screen for NB-EBc1 cells (AID 1347095);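 note: plate controls were DMSO neutral control for no effect and bortezomib for full effect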
In short: as §2

[12] = qHTS of pediatric cancer cell lines to identify multiple opportunities for drug repurposing: Primary screen for TC32 cells (AID 1347089); note: % is set by controls: 0 for no effect and ±100 for the full control effect; nearly all actives have a fitted effect of over 60% in size
In short: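 A viability screen of TC32 cells was run over 48 h, with primary MIPE doses spanning 0.78 nM–46 µM and NPC doses 0.59 nM–46 µM. ATP luminescence (CellTiter-Glo) served as the read-out.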

OC[C@H]1O[C@@H]2O[C@H]3[C@H](O)[C@@H](O)[C@@H](O[C@H]4[C@H](O)[C@@H](O)[C@@H](O[C@H]5[C@H](O)[C@@H](O)[C@@H](O[C@H]6[C@H](O)[C@@H](O)[C@@H](O[C@H]7[C@H](O)[C@@H](O)[C@@H](O[C@H]8[C@H](O)[C@@H](O)[C@@H](O[C@H]1[C@H](O)[C@H]2O)O[C@@H]8CO)O[C@@H]7CO)O[C@@H]6CO)O[C@@H]5CO)O[C@@H]4CO)O[C@@H]3CO
inactive: outcome [1] | Potency [2] | Potency [3] | Potency [4] | Potency [5] | Potency [6] | Potency [7] | Potency [8] | Potency [9] | Potency [10] | Potency [11]

CC(C)CCCC(C)N (centres undefined)
inactive: outcome [1] | Potency [2] | Potency [3] | Potency [4] | Potency [5] | Potency [6] | Potency [7] | Potency [8] | Potency [9] | Potency [10] | Potency [11]

CC(C)(C)CC(C)(C)c1ccc(O)c(-n2nc3ccccc3n2)c1
inactive: outcome [1] | Potency [2] | Potency [3] | Potency [4] | Potency [5] | Potency [12] | Potency [6] | Potency [7] | Potency [10] | Potency [11]

CCOCCn1c(N2CCCN(C)CC2)nc2ccccc21
inactive: outcome [1] | Potency [2] | Potency [3] | Potency [4] | Potency [5] | Potency [6] | Potency [7] | Potency [8] | Potency [9] | Potency [10] | Potency [11]

CC(C)[N+](C)(C)CC(O)COc1cccc2ccccc12 (centres undefined)
inactive: outcome [1] | Potency [2] | Potency [3] | Potency [4] | Potency [5] | Potency [12] | Potency [6] | Potency [7] | Potency [10] | Potency [11]

C[N+]1(C)CCC(=C(c2ccccc2)c2ccccc2)CC1
inactive: outcome [1] | Potency [2] | Potency [3] | Potency [4] | Potency [5] | Potency [6] | Potency [7] | Potency [9] | Potency [10] | Potency [11]

CCOC(=O)c1c(N)sc2c1CCN(Cc1ccccc1)C2
inactive: outcome [1] | Potency [2] | Potency [3] | Potency [4] | Potency [5] | Potency [12] | Potency [6] | Potency [7] | Potency [11]

CCN[C@@H]1C[C@H](N)[C@@H](OC2OC(CN)=CCC2N)[C@H](O)[C@H]1O[C@H]1OC[C@](C)(O)[C@H](NC)[C@H]1O (some centres undefined)
inactive: activity change, negative = inhibition [1] 15.8% [at 0.568 µM] | Potency [2] | Potency [3] | Potency [4] | activity change, negative = inhibition [5] -23.1% [at 0.593 µM] | activity change, negative = cytotoxic [6] 1.01% [at 0.597 µM] | activity change, negative = cytotoxic [7] 1.88% [at 0.597 µM] | activity change, negative = cytotoxic [8] -2.55% [at 0.597 µM] | activity change, negative = cytotoxic [9] -24.4% [at 0.597 µM] | activity change, negative = cytotoxic [10] 5.98% [at 0.745 µM] | activity change, negative = cytotoxic [11] -22.3% [at 0.597 µM]

Nc1nc(-c2ccccc2)c(Br)c(=O)[nH]1
inactive: outcome [1] | Potency [2] | Potency [3] | Potency [4] | Potency [5] | Potency [12] | Potency [6] | Potency [8] | Potency [9] | Potency [10] | Potency [11]
